Compounds with a hit are over-represented: about 2.4% of the library has one in this group of screens.
D2 ag-1: Beta-Arrestin HTS for Positive Allosteric Modulators of the Human D2 Dopamine Receptor: Agonists | D(2) dopamine receptor (Homo sapiens), P14416 | DiscoveRx PathHunter D2 beta-arrestin, luminescence, 90 min; 100% = 57 uM dopamine signal | activation, % (test concentration not listed) | 360,000 compounds, 0.084% hits | AID 624465, 2012; in the data active means activation above about 40%
Target sequence (P14416 whole entry, looked up): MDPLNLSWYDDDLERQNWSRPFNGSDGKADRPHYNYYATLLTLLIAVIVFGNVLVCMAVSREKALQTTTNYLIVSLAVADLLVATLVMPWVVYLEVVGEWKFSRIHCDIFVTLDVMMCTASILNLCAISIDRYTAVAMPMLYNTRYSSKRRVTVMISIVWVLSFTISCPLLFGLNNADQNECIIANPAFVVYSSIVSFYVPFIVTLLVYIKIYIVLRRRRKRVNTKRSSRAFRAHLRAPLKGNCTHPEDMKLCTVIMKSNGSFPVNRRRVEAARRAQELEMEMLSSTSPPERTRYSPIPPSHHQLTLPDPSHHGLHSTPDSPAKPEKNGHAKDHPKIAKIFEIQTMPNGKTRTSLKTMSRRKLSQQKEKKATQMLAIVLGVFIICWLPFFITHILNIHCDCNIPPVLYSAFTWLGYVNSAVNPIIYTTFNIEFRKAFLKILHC
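Agonist mode: compounds alone added to overnight-plated D2 PathHunter cells for 90 min at 37 C, with 57 uM final dopamine (EC100) defining full response. Beta-arrestin recruitment detected by chemiluminescent reagent, read after 1 h at ambient temperature.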
D2 antag: HTS Assay for Allosteric Antagonists of the Human D2 Dopamine Receptor: Primary Screen for Antagonists; D(2) dopamine receptor (Homo sapiens), P14416; HEK293 TREx D2 cells, calcium flux, dopamine EC80; inhibition, % at 10 µM; 340,000 compounds, 2% hits; AID 485344, 2010; in the data active means inhibition above about 30%; inactive means below that, where a call was filed; further: 0% is about no effect
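Antagonism is scored as inhibition of an EC80 dopamine-evoked calcium signal in a force-coupled, tetracycline-inducible HEK293 T-REx D2 line, with compound present 180 s before agonist.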
D2 ag-2: HTS Assay for Allosteric Agonists of the Human D2 Dopamine Receptor: Primary Screen for Agonists; D(2) dopamine receptor (Homo sapiens), P14416; HEK293 T-REx D2 cells, calcium flux agonist mode; activation, % at 2 µM; 340,000 compounds, 0.53% hits; AID 485358, 2010;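 active means activation over 3 SD above normal in the single-dose calcium agonist read, cut at about 30% in these data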; further: 0% is about no effect
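Agonism scored from kinetic calcium signal (1 read/sec, 180 s) following compound pin transfer, after a 10 s baseline. Cells: HEK293 Trex line expressing inducible D2 receptor coupled to calcium, dye-loaded after overnight culture at 30 C.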
D2 PAM-1: HTS Assay for Positive Allosteric Modulators of the Human D2 Dopamine Receptor: Primary Screen for Potentiators; HEK293 T-REx D2, calcium flux, EC20 dopamine potentiation; potentiation, % at 10 µM; 340,000 compounds, 0.34% hits; AID 485347, 2010;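 active means potentiation over 3 SD above the plate norm, cut at about 30% in these data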; further: 0% is about no effect
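Potentiation of an EC20 dopamine calcium response measured kinetically over 180 s, after a preceding 180 s compound-only read flagging agonists. Cells: inducible Hek293 Trex D2 line, 4000/well, cultured overnight at 30 C before dye loading.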
D2 PAM-2: Beta-Arrestin HTS for Positive Allosteric Modulators of the Human D2 Dopamine Receptor: Potentiators. potentiation, % (no concentration beside the values). 360,000 compounds, 0.23% hits. DiscoveRx D2 beta-arrestin cells, luminescence, 90 min; 100% = 57 uM dopamine signal. D(2) dopamine receptor (Homo sapiens), P14416; in the data active means potentiation above about 50%
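PathHunter beta-arrestin assay in DiscoveRx D2 cells. Compounds were added with an EC20 of dopamine (50 nM final) for 90 min at 37 deg C. Luminescence was read 1 h after detection reagent, with 57 uM dopamine as the EC100 control.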
Starred values were filed as active, the others as inactive; ? = inconclusive; nt = no result shown.

SMILES | D2 ag-1 | D2 antag | D2 ag-2 | D2 PAM-1 | D2 PAM-2
COc1ccc(NC(=O)CCc2nnc3ccc(N4CCC(C)CC4)nn23)cc1 | -1 | -6 | 1 | -3 | -4
COc1ccc(-n2c(SCC(=O)Nc3ccccc3)nc3c(c2=O)SCC3)cc1 | -2 | 31* | -1 | 12 | -6
O=C(Nc1cccc(C(F)(F)F)c1)c1ccc(Cn2cc(Br)cn2)o1 | -3 | 35* | 2 | -17 | -30
COc1cccc(OC)c1OCCCN1CCC(Cc2ccccc2)CC1 | 6 | 89* | 23 | -27 | -25
CCn1c(/C=C/N(C(C)=O)c2ccccc2)[n+](CC)c2ccc(Cl)cc21 | -2 | -5 | 2 | -1 | -17
COC(=O)c1ccc(NC(=O)CC2C(=O)N(c3cccc(C)c3)C(=O)N2C2CCCC2)cc1 (configuration not stated) | nt | nt | 0 | 4 | nt
O=S(=O)(/C=C/c1ccccc1)N1CCN(c2ccccc2)CC1 | 1 | -1 | 0 | -7 | -1
CCOC(=O)N1CCN(Cc2nc(N)nc(Nc3ccc(Cl)cc3)n2)CC1 | 4 | 9 | 8 | 1 | 4
COc1ccc(NCc2cc3cc4c(cc3n(CC(=O)Nc3ccc(F)cc3)c2=O)OCCO4)cc1 | nt | nt | 4 | 3 | nt
CCc1ccc(N(CC(=O)NC(C)(C)CC)C(=O)CCC(=O)Nc2nccs2)cc1 | -5 | 0 | 0 | -10 | -4
CCOC(=O)Cc1c(C)nc2c(-c3ccccc3)c(C)[nH]n2c1=O | 2 | -10 | 0 | 34* | -18
CNC(=O)C1CCC(Cn2c(=O)c3sccc3n(CC(=O)Nc3cc(C)cc(C)c3)c2=O)CC1 (configuration not stated) | nt | nt | -1 | 11 | nt
CCNC(=O)COC(=O)C1CCN(S(=O)(=O)c2ccc3c(c2)OCCO3)CC1 | 0 | 6 | -1 | 9 | 4
CCOc1ccc(N(CC(=O)Nc2ccccc2CC)S(=O)(=O)c2c(C)noc2C)cc1 | nt | nt | 0 | 6 | nt
CN(c1ccc(OCC(=O)N2CCOCC2)cc1)S(=O)(=O)c1ccc(Cl)cc1 | -1 | 35* | 0 | -10 | -2
CCc1ccc(S(=O)(=O)Nc2ccc3[nH]c(=O)sc3c2)cc1 | nt | nt | 1 | -3 | nt
Cc1cccc(NC(=O)c2ccc(-c3nc(CSc4ccccc4)c(C)o3)cc2)c1C | nt | nt | 1 | 0 | nt
c1cncc(CSc2ccc(-c3cccnc3)nn2)c1 | 2 | 12 | 1 | 3 | 3
Cn1cc(Cl)c(C(=O)N/N=C/c2ccc(OS(=O)(=O)c3ccccc3)cc2)n1 | 0 | 0 | 0 | 40* | -3
CC(C)(C)NCC(O)(c1ccc(Cl)cc1)c1ccc(Cl)cc1 | -1 | -2 | 0 | -8 | -4
COc1cccc(CN(C(=O)c2cccc(C)c2)C2CCS(=O)(=O)C2)c1 (configuration not stated) | nt | nt | nt | 7 | nt
COCCn1c(SCC(=O)NC(C)c2ccc(F)cc2)nc2ccccc21 (configuration not stated) | -4 | 14 | -1 | 34* | -6
CNS(=O)(=O)c1ccc(N=Cc2c(C)[nH]n(-c3ccc(C)cc3C)c2=O)cc1 | -3 | 42* | 1 | -7 | 1
Cc1noc2nc(C(=O)O)nc(N3CCCCC3)c12 | nt | nt | 0 | -3 | nt
COc1cccc(C2CC(=O)Nc3c2c(=O)[nH]c2ncnn32)c1OC (configuration not stated) | nt | nt | nt | 2 | nt
SMILES | D2 ag-1 | D2 antag | D2 ag-2 | D2 PAM-1 | D2 PAM-2
COc1ccc(C(=O)NC(=S)Nc2ccc(N3CCCC3)cc2)cc1 | 6 | nt | nt | nt | -2
Oc1c(Cl)cc(Cl)c2c1NCCC2 | ? | 39* | 1 | 1 | 17
COc1ccccc1N1CCN(C(=O)c2ccoc2C)CC1 | 0 | 35* | 1 | -6 | -5
Cc1oc(-c2cccc(Cl)c2)nc1CS(=O)(=O)CC(=O)NCc1ccccc1Cl | nt | nt | nt | 2 | nt
CCN(Cc1ccccc1)C(=O)C1CCN(Cc2ccc(SC)cc2)CC1 | 4 | 81* | 0 | -7 | -22
CCOC(=O)C1CCN(c2c(NCCN3CCN(c4ccccc4)CC3)c(=O)c2=O)CC1 | -4 | -7 | 37* | -18 | -7
COc1ccc2c(c1)c1c(c(=O)n(-c3ccc(C)cc3)c(=O)n1CC(=O)Nc1cc(C)ccc1C)n2C | nt | nt | 0 | -7 | nt
Oc1ccc(-c2nc(-c3ccc(O)c(O)c3)cs2)cc1 | 14 | -5 | 3 | -5 | 50*
CC(C)OC(=O)c1c(NC(=O)CCC(=O)O)sc2c1CCCCC2 | -2 | 3 | 1 | 7 | -10
CC1CCCCC1Nc1ncnc2sccc12 (configuration not stated) | 6 | 36* | 0 | 14 | -6
Cc1cc(NC(=O)CSc2ncc(C(=O)Nc3ccccc3)c(=O)n2C)no1 | nt | nt | 1 | 4 | nt
COc1ccc(N2CCN(C(=O)CSc3nnnn3C3CC3)CC2)cc1 | -1 | 32* | 1 | -15 | -2
O=C1C=C(c2cccc3c2sc2ccccc23)C[C@@H](c2ccc(Cl)cc2)C1 | -3 | 11 | -1 | 33* | -4
COc1ccc(OC)c(CN2CCN(Cc3cc(=O)oc4cc(O)ccc34)CC2)c1 | 0 | 34* | 1 | -26 | -17
CN=C1CC(C)(C)CC(=O)/C1=C(/O)CCCN1C(=O)c2ccccc2C1=O | -3 | 8 | 0 | -10 | -2
COCCCN1C(=O)c2ccc(C(=O)NCc3ccccn3)cc2C1=O | 1 | -4 | 0 | 32* | -15
Cc1ccc(NC(=O)CCCn2c(=O)c3cccn3c3cccnc32)cc1C | nt | nt | 0 | 3 | nt
CCCc1cc(=O)[nH]c(SCC(=O)N2CCOCC2)n1 | -8 | -1 | 1 | -2 | -2
COc1ccccc1C(=O)Nc1ccc(C(=O)OCc2cc(=O)n3nc(C)sc3n2)cc1 | nt | nt | nt | 0 | nt
Cn1c(-c2ccccc2)cnc1SCC(=O)N1CCCc2ccccc21 | -2 | -15 | 0 | -9 | -8
Cc1c(C)c2c(OCC(=O)NCC(=O)NCC(=O)O)cc3c(c2oc1=O)CCC(C)(C)O3 | 0 | -4 | -1 | 30* | 2
COC(=O)c1nn(-c2ccccc2)c2nnc(Cc3ccc(C)cc3)c(=O)n12 | -4 | -4 | 0 | 0 | -7
CC(=O)Nc1ccc(NC(=O)CSc2nnc(NC(=O)Cc3ccc(F)cc3)s2)cc1 | -2 | 34* | 0 | -21 | -6

Screening results (PubChem)
